From PubChem BioAssay AID463173 (ICCB-Longwood Screening Facility, Harvard Medical School, 2010)
Screen size: about 52,000 compounds; about 1,700 (3.3%) were called active. Rule as the data show it: active = survival mostly below about 52% (no sharp cut-off); inactive = mostly above about 56%. For the sample, actives were picked, then their nearest neighbours and some compounds at random.

What follows are molecules tested on Wild type (assay: S. aureus survival, RN4220 and DeltatarO strains – OD600, teichoic acid synthesis inhibitors, primary screen (AID 463173)). Settings: S. aureus RN4220 wild type/DeltatarO growth, OD600, 18 h, hits give low values, screened at 18.75 µg/mL (by protocol).

Row | SMILES | survival
1 | O=S(=O)(Nc1cccc(-c2ccc(N3CCCCC3)nn2)c1)c1cccc(F)c1 | 119% (inactive)
2 | CCC(=O)N1CCc2cc(S(=O)(=O)NCCC(=O)Nc3ccc(CC)cc3)ccc21 | 73% (inactive)
3 | Cn1c(=O)c2c(-c3ccccc3)n3c(c2n(C)c1=O)C(c1cc(Cl)ccc1O)Nc1ccccc1-3 (centres undefined) | -9% (active)
4 | CCCCCCSc1ncc(C#N)c(N)n1 | 119% (inactive)
5 | CCCNC(=O)C1CCC(Cn2c(=O)c3sccc3n(CC(=O)N(CC)CC)c2=O)CC1 (centres undefined) | 128% (inactive)
6 | Cc1oc2ncnc(N3CCCCC3)c2c1C(=O)N1CCN(c2cccc(C(F)(F)F)c2)CC1 | 87% (inactive)
7 | CCOC(=O)N1CCC2(CC1)OC(=O)C(C)=C2C(=O)NCc1cccc(OC)c1 | 131% (inactive)
8 | CCc1nn2c(=O)cc(COC(=O)c3cccc(NC(=O)CCc4ccccc4)c3)nc2s1 | 72% (inactive)
9 | CCC(C)c1ccc(OCC(=O)Nc2cccc3ccc(C)nc23)cc1 (centres undefined) | -12% (active)
10 | CCOCCc1nn2c(=O)cc(COC(=O)CNC(=O)c3cccc(C)c3)nc2s1 | 84% (inactive)
11 | CN(Cc1ccccc1)S(=O)(=O)c1ccc(F)c(C(=O)Nc2cccc(Cl)c2Cl)c1 | 159% (inactive)
12 | COc1ccc(Cl)cc1NC(=O)C(C)N1Cc2ccccc2C1=O (centres undefined) | 85% (inactive)
13 | CCOc1ccc(CCNC(=O)c2nnc(Cc3cc(OC)c(OC)c(OC)c3)o2)cc1OCC | 85% (inactive)
14 | COc1ccc(-c2c3c(=O)n(C)c(=O)n(C)c3c3n2-c2ccccc2NC3c2ccco2)cc1 (centres undefined) | 57% (inactive)
15 | O=C(c1ccc(F)cc1)n1nc(-c2ccc(Cl)cc2)nc1NCc1ccco1 | 76% (inactive)
16 | Cc1ccc(C)c(NC(=O)CSc2nc(-c3ccccc3)c(C#N)c(=O)[nH]2)c1 | 113% (inactive)
17 | COc1cccc2sc(N3CCN(C(=O)CCS(=O)(=O)c4ccc(F)cc4)CC3)nc12 | 87% (inactive)
18 | CC1CCN(c2ncnc3c2c(-c2ccccc2)cn3-c2ccc(Br)cc2)CC1 | 72% (inactive)
19 | Cc1cccc(-n2ccnc2SCC(=O)Nc2ccc(F)cc2F)c1C | 71% (inactive)
20 | COc1cc(OC)c(Nc2nc3ccccc3nc2-n2nc(C)cc2C)cc1Cl | 80% (inactive)
21 | O=C(NC1CC(=O)N(c2ccc(Cl)cc2)C1)c1ccc(S(=O)(=O)N2CCCC2)cc1 (centres undefined) | 127% (inactive)
22 | O=C(Cn1c(-c2cccs2)cc2cc(F)ccc21)N1CCCCC1 | 72% (inactive)
23 | COC(=O)c1scc(-c2ccc(C)cc2)c1S(=O)(=O)Nc1ccc(F)cc1F | 72% (inactive)

Row | SMILES | survival
24 | Cc1ccc(C)c(Cn2c(=O)n(CCCCC(=O)NCc3ccc4c(c3)OCO4)c(=O)c3ccccc32)c1 | 110% (inactive)
25 | Cc1oc2ncn(CC(C)C)c(=O)c2c1C(=O)NCCCN1CCCCC1 | 73% (inactive)
26 | Cc1ccccc1NC(=O)c1c(NC(=O)c2ccccc2)sc2c1CCC2 | 137% (inactive)
27 | COc1ccc(-c2nc(N)n(C(C)=O)n2)cc1 | 107% (inactive)
28 | CCOc1ccc(-n2c(C)nc3cc(C(=O)NC4CCCC4)ccc32)cc1 | 67% (inactive)
29 | CCCCSc1ncnc2c1c(-c1ccccc1)cn2-c1cccc(F)c1 | 84% (inactive)
30 | O=C(NCCc1csc2nc(-c3ccc(F)cc3)nn12)c1ccco1 | 126% (inactive)
31 | CCCCOc1ccc(Cn2c(=O)sc3ccccc32)cc1 | -4% (active)
32 | CCOc1ccc(CCNC(=O)c2cnc3c(-c4ccc(F)cc4)c(C)nn3c2C)cc1OCC | 159% (inactive)
33 | CC1=C(C(=O)Nc2ccc(C)cc2C)C(c2cccs2)n2nc(SCc3ccccc3Cl)nc2N1 (centres undefined) | 76% (inactive)
34 | CCOC(=O)CN(Cc1ccccc1)C(C(=O)NC1CCCCC1)c1ccc(OC)cc1 (centres undefined) | 20% (inactive)
35 | Cc1cccc(C(CC(=O)NCC2(c3ccccc3)CCCC2)c2ccccc2)c1O (centres undefined) | 2% (active)
36 | Cc1cccc(NC(=O)N2CCC(CN3CCc4ccccc4C3)CC2)c1C | -4% (active)
37 | CCOCCCNC(=O)c1ccc2c(=O)n(CCc3ccccc3)c(=O)[nH]c2c1 | 79% (inactive)
38 | CC1CCN(C(=O)C(C)Sc2nc(-c3ccccc3)cc(C(F)(F)F)n2)CC1 (centres undefined) | -7% (active)
39 | CN(Cc1ccccc1)C(=O)CSc1nc(-c2ccc(F)cc2)cc(C(F)(F)F)n1 | -4% (active)
40 | CCOc1ccccc1NC(=O)N(Cc1ccc(C)o1)C1CCN(C(C)=O)CC1 | 75% (inactive)
41 | CCN(CC)S(=O)(=O)c1ccc2c(c1)N(CC(=O)NCc1ccccc1)C(=O)C1CCCCN21 (centres undefined) | 102% (inactive)
42 | O=C(CCN1CCCCC1)Nc1ccccc1 | 110% (inactive)
43 | CCc1ccc(C(=O)CC2(O)C(=O)N(Cc3ccc(C)cc3)c3ccccc32)cc1 (centres undefined) | 48% (inactive)
44 | Clc1ccc(CCNC(c2cccc(Cl)c2)c2nnc(-c3ccccc3)o2)cc1 (centres undefined) | 5% (active)
45 | CCOc1ccc(-c2nc(SCC(=O)Nc3ccc4c(c3)OCO4)c(-c3ccc(F)cc3)[nH]2)cc1 | 98% (inactive)
46 | O=C(NCc1ccc(F)cc1)c1ccc2c(Cl)c3c(nc2c1)CCCC3 | 62% (inactive)

Row | SMILES | survival
47 | CCCOc1ccc(CN2C(=O)C(=O)c3cccc(C)c32)cc1 | 38% (inactive)
48 | COc1ccc2c(c1)-c1nc(NC(=O)c3cccc(Br)c3)sc1CC2 | 54% (inactive)
49 | COc1ccc(-c2cc(C(F)(F)F)nc(SCCC(=O)Nc3cccc(O)c3)n2)cc1 | 80% (inactive)
50 | Cc1cc(OC(C)C(=O)Nc2c(C(=O)c3ccc(F)cc3)oc3ccccc23)ccc1Cl (centres undefined) | 68% (inactive)
51 | COc1cc(OC)c(NC(=O)c2cc3c(s2)-c2ccc(Cl)cc2SC3)cc1Cl | 96% (inactive)
52 | COc1ccc(OC)c(NC(=O)c2cc(=O)c3c(C)cc(C)cc3o2)c1 | 87% (inactive)
53 | COC(=O)c1ccccc1NC(=O)CSc1nc2ccsc2c(=O)n1CCC(C)C | 78% (inactive)
54 | Cc1ccc(N(CC(=O)Nc2ccc(Cl)cc2)S(=O)(=O)c2cccc3nonc23)cc1 | 125% (inactive)
55 | CC(=O)c1cccc(NC(=O)C2CCN(S(=O)(=O)c3ccc4[nH]c(=O)ccc4c3)CC2)c1 | 75% (inactive)
56 | CCCOc1ccc(-c2nc(N3CCC(C)CC3)c3ccccc3n2)cc1 | -2% (active)
57 | Cc1ccccc1CN1c2ccccc2-c2nc(SCC(=O)NCc3ccccc3)ncc2S1(=O)=O | -3% (active)
58 | CCOC(=O)c1cc(-c2ccccc2)n(CCCC(=O)Nc2ccc(C)cc2Cl)c1C | 91% (inactive)
59 | O=C(NCC1CCN(Cc2cccc(Cl)c2)CC1)Nc1ccc(F)c(Cl)c1 | 14% (active)
60 | Cc1ccc(C)c(N2CCN(C(=O)C3CCCN(Cc4nc(-c5cccc(Cl)c5)oc4C)C3)CC2)c1 (centres undefined) | 81% (inactive)
61 | CCOC(=O)c1ccc(CN(Cc2ccc(OC)cc2)S(=O)(=O)c2cccc(C(F)(F)F)c2)cc1 | 73% (inactive)
62 | COC(=O)C1=C(c2ccccc2)c2ccccc2S(=O)(=O)N1CC(=O)Nc1cc(C)ccc1C | 77% (inactive)
63 | CCOC(=O)c1cnc2c(Cl)cc(Cl)cc2c1Nc1ccccc1OC | 65% (inactive)
64 | COc1ccc(C)cc1Nc1c2c(nc3nc(-c4cccs4)nn13)CCCC2 | 63% (inactive)
65 | COc1cc(Cl)c(NC(=O)CN2C(=O)c3cccnc3Sc3ccccc32)c(OC)c1 | 72% (inactive)
66 | O=C(/C=C/c1ccccc1)N1CCN(CCN2C(=O)C3C4C=CC(C4)C3C2=O)CC1 (centres undefined) | 124% (inactive)
67 | COCc1c(Br)c(C)nc2sc3c(=O)n(-c4cccc(Br)c4)nnc3c12 | 87% (inactive)
68 | Cc1cnc2c(c1SCC(=O)N(C)c1ccccc1)c(=O)n(C)c(=O)n2C | 100% (inactive)
69 | O=C(NCc1ccc2c(c1)CCN2C(=O)c1ccccc1)c1cc2ccccc2[nH]1 | 1% (active)

Row | SMILES | survival
70 | Cc1ccc(Cn2c(CNS(=O)(=O)c3ccc(Cl)s3)nc3cccnc32)cc1 | 136% (inactive)
71 | Cc1ccc(Cn2c(C)c3cnn(CC(=O)N4CCN(c5cc(C)ccc5C)CC4)c(=O)c3c2C)cc1 | 65% (inactive)
72 | COc1ccc2c(c1)cc1c(=O)n(CC(=O)NCCc3ccccc3)nc(C)n12 | 81% (inactive)
73 | Cc1cc(C)n(-c2nc3cc(Cl)ccc3nc2N2CCN(c3ccccc3F)CC2)n1 | 68% (inactive)
74 | Cc1ccc(Nc2c(-c3ccsc3)nc3c(C)cccn23)cc1 | -3% (active)
75 | Cc1cccc(-c2noc(-c3ccc(NCc4cccnc4)c([N+](=O)[O-])c3)n2)c1 | 81% (inactive)
76 | COc1ccc(CNC(=O)c2cccc(NC(=O)N3CCSc4ncccc43)c2)cc1 | 67% (inactive)
77 | CCOC(=O)c1cnc2cc(C(F)(F)F)ccc2c1Nc1ccc(F)cc1F | -12% (active)
78 | Clc1ccccc1Cn1c(-c2cccs2)nc2ccccc21 | -3% (active)
79 | COc1cccc(CC(=O)Nc2ccc(-c3nc4ccccc4s3)cc2Cl)c1 | 73% (inactive)
80 | N#Cc1ccccc1CSc1nnc(-c2ccc(Br)cc2)o1 | 73% (inactive)
81 | CC(C)OC(=O)Cn1c(C2CC2)nc2ccccc2c1=O | 115% (inactive)
82 | CC(=O)Nc1c(C)nn(-c2ccccc2)c1N1CCC(C(=O)NCc2ccccc2Cl)CC1 | -4% (active)
83 | Cc1cncn1CCc1nc2c3ccccc3nc(SCC(=O)Nc3cccc(Cl)c3)n2n1 | 80% (inactive)
84 | Cc1ccc(NC(=O)C2CCN(c3nn4cc(-c5ccc(C)cc5)nc4s3)CC2)cc1 | 60% (inactive)
85 | Cc1cc(C)cc(Nc2cc(C)nc3nc(-c4ccco4)nn23)c1 | 78% (inactive)
86 | Cc1cc(NS(=O)(=O)c2ccc3nc(-c4ccccc4)[nH]c3c2)ccc1Br | -4% (active)
87 | Cc1cccc(C(=O)OCc2cc(=O)n3ccsc3n2)c1 | 71% (inactive)
88 | Cc1cccc(NC(=O)C(Cc2ccccc2)n2cccc2)c1C (centres undefined) | 84% (inactive)
89 | CC(=O)c1cccc(NC(=O)CN2C(=O)CCc3cc(S(=O)(=O)N4CCCCC4)ccc32)c1 | 82% (inactive)
